BAZ2B inh = blocks human BAZ2B; Q9UIF8; AlphaScreen BAZ2B-H3K14Ac peptide displacement; Potency, µM (top dose mostly 114 µM), most hits filed as inhibitors; 360,000 compounds, 4.4% hits; also: nearly all actives have a fitted effect of over 60% in size
Target sequence (Q9UIF8 whole entry, looked up): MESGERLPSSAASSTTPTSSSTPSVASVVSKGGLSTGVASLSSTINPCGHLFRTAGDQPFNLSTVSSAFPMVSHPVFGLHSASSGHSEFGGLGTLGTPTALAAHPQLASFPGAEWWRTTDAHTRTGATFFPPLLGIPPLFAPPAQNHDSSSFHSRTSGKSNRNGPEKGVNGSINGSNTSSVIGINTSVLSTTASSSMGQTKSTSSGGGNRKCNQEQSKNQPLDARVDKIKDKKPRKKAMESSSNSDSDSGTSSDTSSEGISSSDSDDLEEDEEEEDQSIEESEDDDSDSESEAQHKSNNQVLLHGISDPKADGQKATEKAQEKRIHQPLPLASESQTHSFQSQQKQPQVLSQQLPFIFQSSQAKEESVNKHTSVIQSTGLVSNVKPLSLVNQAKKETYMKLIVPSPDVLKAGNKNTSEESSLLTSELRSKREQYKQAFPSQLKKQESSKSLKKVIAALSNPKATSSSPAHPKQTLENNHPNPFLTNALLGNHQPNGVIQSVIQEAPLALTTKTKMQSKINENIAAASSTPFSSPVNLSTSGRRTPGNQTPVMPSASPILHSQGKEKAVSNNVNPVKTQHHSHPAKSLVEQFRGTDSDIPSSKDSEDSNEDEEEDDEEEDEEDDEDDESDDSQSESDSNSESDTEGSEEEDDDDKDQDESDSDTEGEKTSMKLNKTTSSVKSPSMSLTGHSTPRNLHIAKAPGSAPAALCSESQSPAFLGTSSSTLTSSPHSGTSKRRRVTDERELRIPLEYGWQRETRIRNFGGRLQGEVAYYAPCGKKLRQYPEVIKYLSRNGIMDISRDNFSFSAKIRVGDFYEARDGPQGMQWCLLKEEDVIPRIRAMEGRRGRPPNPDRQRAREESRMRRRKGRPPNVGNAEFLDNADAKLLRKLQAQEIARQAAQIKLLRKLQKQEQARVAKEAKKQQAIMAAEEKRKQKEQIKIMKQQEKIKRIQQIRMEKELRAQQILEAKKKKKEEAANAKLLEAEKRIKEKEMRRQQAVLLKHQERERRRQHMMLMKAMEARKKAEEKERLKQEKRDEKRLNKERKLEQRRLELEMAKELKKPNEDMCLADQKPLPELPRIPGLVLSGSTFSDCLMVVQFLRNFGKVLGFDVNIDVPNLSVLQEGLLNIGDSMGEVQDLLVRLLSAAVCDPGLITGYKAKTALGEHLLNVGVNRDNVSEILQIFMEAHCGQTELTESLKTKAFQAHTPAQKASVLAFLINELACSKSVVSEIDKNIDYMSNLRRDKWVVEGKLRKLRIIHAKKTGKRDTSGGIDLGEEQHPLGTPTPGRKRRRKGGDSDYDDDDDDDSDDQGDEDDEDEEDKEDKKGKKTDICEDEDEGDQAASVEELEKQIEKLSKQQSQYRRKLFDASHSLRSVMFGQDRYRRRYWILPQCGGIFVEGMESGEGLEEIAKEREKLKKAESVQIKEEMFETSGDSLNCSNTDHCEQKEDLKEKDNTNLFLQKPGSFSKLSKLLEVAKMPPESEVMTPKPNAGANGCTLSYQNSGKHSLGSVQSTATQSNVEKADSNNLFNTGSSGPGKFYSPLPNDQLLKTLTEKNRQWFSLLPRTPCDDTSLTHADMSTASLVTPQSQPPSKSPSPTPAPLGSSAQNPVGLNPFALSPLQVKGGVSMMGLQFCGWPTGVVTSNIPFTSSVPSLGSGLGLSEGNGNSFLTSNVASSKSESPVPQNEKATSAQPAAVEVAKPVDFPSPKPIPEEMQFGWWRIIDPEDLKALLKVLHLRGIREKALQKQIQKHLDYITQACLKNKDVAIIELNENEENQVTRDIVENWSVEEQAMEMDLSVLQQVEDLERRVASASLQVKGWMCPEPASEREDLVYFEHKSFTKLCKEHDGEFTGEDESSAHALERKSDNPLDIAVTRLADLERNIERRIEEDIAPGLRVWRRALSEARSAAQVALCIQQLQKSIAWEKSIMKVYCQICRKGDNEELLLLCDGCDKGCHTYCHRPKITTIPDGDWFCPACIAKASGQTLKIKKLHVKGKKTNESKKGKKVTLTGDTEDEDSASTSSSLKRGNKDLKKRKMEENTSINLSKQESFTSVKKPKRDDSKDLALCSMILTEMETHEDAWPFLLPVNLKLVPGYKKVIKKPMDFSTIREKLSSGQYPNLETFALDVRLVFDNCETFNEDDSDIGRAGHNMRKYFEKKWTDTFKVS
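BAZ2B (50 nM) with biotin-H3(5-23)K14Ac peptide (50 nM) in PBS pH 7.4, 0.01% Tween-20, preformed 30 min, then compound 30 min at room temperature; top concentration 110uM. AlphaScreen streptavidin donor/nickel chelate acceptor beads (10 ug/mL final), 20 min dark, signal read.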
L3MBTL1 inh = inhibitors of human L3MBTL1; Q9Y468; AlphaScreen L3MBTL1–H3K9me1 peptide binding; Potency, µM (series often up to 57.1 µM), actives largely listed as inhibitors; 230,000 compounds, 0.66% hits; AID 485360; also: nearly all actives have a fitted effect of over 60% in size
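Read-out is AlphaScreen signal from streptavidin donor and nickel chelate acceptor beads (10 ug/mL final each) bridging L3MBTL1 (50 nM) and biotinylated K9-monomethylated H3(1-15) peptide (75 nM), after 30 min compound exposure at room temperature.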
JMJD2A Tudor = inhibitors of human JMJD2A Tudor domain. O75164. AlphaScreen JMJD2A-Tudor / H3K4me3 peptide binding. Potency, µM (series often up to 114 µM), usual class: inhibitors. 390,000 compounds, 4.4% hits. AID 504339; also: nearly all actives have a fitted effect of over 50% in size
HP1b binding inh = inhibitors of HP1-beta chromodomain binding to methylated histone tails. AlphaScreen HP1-beta / biotin-H3K9me3 peptide binding. Potency, µM (highest dose often 114 µM), usual class: inhibitors. 390,000 compounds, 0.56% hits. AID 540317; also: nearly all actives have a fitted effect of over 70% in size
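AlphaScreen: HP1-beta (50 nM) preformed 30 min with biotin-H3(1-18)K9me3 peptide (50 nM) in PBS pH 7.4, 0.01% Tween-20. Compound added for 30 min at RT, then streptavidin donor/nickel chelate acceptor beads (10 ug/mL) for 30 min.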
G9a block = blocks human histone lysine methyltransferase G9a | Q96KQ7 | G9a H3K9 monomethylation, AlphaScreen, 2 h | Potency, µM (doses to about 102 µM), actives largely listed as inhibitors | 350,000 compounds, 8.8% hits; also: nearly all actives have a fitted effect of over 75% in size
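Signal arises when biotinylated H3K9 peptide, once monomethylated, bridges streptavidin donor and antibody-captured acceptor beads. Enzyme at 20 nM was preincubated 15 min with test compounds; peptide 500 nM and SAM 20 uM then reacted for 2 h.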
Sfp inh = Sfp phosphopantetheinyl transferase inhibition. Q9F4F7. Biochemical Sfp PPTase activity, qHTS. Potency, µM, usual class: inhibitors. 310,000 compounds, 3.5% hits;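 also: the enzyme is Sfp with the accession as filed and its product quenches rhodamine fluorescence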
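Step 1, compound plus 15 nM Sfp-PPTase, 15 min, room temperature. Step 2, add rhodamine-CoA (5 uM) and BHQ-2-YbbR (12.5 uM). Step 3, read 525/598 nm fluorescence at 0 and 30 min.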
Hits are given with their value; 0 = inactive; ? = inconclusive; - = not tested or not shown; [ ] = dose if it differs, or a comment. In the library only some 12% were active in any assay of this set; here they are far more common. Calls follow the shape of the dose curve; as a rule, active = well fitted curve in the direction sought with a large enough effect; inconclusive = small, poorly fitted or top-dose-only effect, or another doubt; inactive = no such curve, though single readings can be large; an effect the other way counts as inactive or inconclusive.

SMILES	BAZ2B inh	L3MBTL1 inh	JMJD2A Tudor	HP1b binding inh	G9a block	Sfp inh
Cc1cccc(CCNC(=O)CC2C(=O)NCCN2CC2CCCCC2)n1 (stereo unspecified)	0	0	0	0	?	0
O=C(CSc1n[nH]c(-c2cccnc2)n1)Nc1ccc(Br)cc1	0	-	0	0	8.91µM	0
COCCCn1c(O)c(/C=C2\N=C(C#N)C(=Nc3ccc(C)cc3)O2)sc1=S	10µM	0	?	?	?	12.6µM
COc1ccc(C2C(C(C)=O)=C(O)C(=O)N2c2nc3ccccc3s2)cc1OC (stereo unspecified)	0	-	?	0	50µM	0
O=C(Nc1ccc([N+](=O)[O-])cc1O)Nc1ccccc1Br	-	-	-	-	-	0
Cc1ccc(-c2nc3c(c(SCC(=O)N4CCOCC4)n2)Cc2c(CO)cnc(C)c2O3)cc1	?	-	?	0	14µM	0
CCOC(=O)NC1(NC(C)C)Oc2ccccc2O1	0	-	0[11.4 µM]	0	10µM	?
CCN(CC)CCNC(=S)Nc1ccc(F)cc1	0	0	0	0	0	28µM
FC(F)C(F)(F)Oc1cccc(-c2n[nH]c(=S)n2Cc2ccccc2)c1	0	0	0	0	0[0.501 µM]	-
CCCn1c(O)c(CN2CCCCC2)c(C)c(C#N)c1=O	0	0	?	0	0	0
Cc1ccccc1-n1c(-c2cccnc2)n[nH]c1=S	0	-	11µM	0	5µM	0
CCOc1cc(CN2CCN(C(=O)c3ccco3)CC2)ccc1OC	50µM	0	5.6µM	?	0[12.7 µM]	0
CC(=O)N1CCCc2cc(S(=O)(=O)N3CCC(C(=O)NCc4ccc(N(C)C)cc4)CC3)ccc21	0	-	?	0	?	-
CN(C)c1ccc(CNC(=O)C2CCN(c3nc4ccccc4[nH]3)CC2)cc1	?	-	?	0	15.8µM	-
CC(C)NC(=O)C1CCCN(S(=O)(=O)c2ccc3c(ccn3C)c2)C1 (stereo unspecified)	0	-	0	0	0	-
COc1ccc(Br)c(C(=O)Nc2cc3c(cc2N2CCOCC2)n(C)c(=O)n3C)c1	79.4µM	-	0	0	0	-
Cc1cc(C)c2[nH]c(=S)cc(C)c2c1	0	-	0	0	3.5µM	0
C=CCc1cc(Cl)ccc1OCCNCCN1CCOCC1	31.6µM	0	7.94µM	?	10µM	?
CCCCn1c(=N)n(CCOc2ccccc2OC)c2ccccc21	0	-	0	0	0	-
CCc1ccc(NC(=O)CSc2nnnn2-c2cccnc2)cc1	0	-	0	0	-	0
O=C(Nc1ccc2nc(SCC(=O)N3CCCC3)sc2c1)c1cccc(Br)c1	0	-	0	0	0	-
COc1ccc(CN2CCNC(=O)C2CC(=O)NC2CCOCC2)cc1C (stereo unspecified)	0	-	0	0	40µM	0
CC1(C)CC(=O)c2cc(C(=O)Nc3ccccc3Cl)c(=O)n(-c3ccc(Cl)cc3)c2C1	0	-	?	0	0	-
CC(C)(C)c1cc(CCC(=O)NNC(=O)c2ccco2)cc(C(C)(C)C)c1O	?	0	0	0	0	0
O=C(c1ccco1)N1CCN(Cc2ccccc2Br)CC1	32µM	-	8.9µM	?	20µM	?
SMILES	BAZ2B inh	L3MBTL1 inh	JMJD2A Tudor	HP1b binding inh	G9a block	Sfp inh
COc1ccc(CCNC(=O)C2CCC(CNS(=O)(=O)c3ccc(C)cc3)CC2)cc1OC (stereo unspecified)	0	-	0	0	0	-
COc1cc(CN2CCN(S(=O)(=O)c3ccc(NC(C)=O)cc3)CC2)cc(OC)c1OC	50.1µM	-	22.4µM	?	25.1µM	-
O=C(/C=C/c1ccco1)N1CCN(c2ccc(F)cc2)CC1	0	-	0	0	?	18µM
Cc1ccc(Cn2cc(/C=C(/C#N)C(=O)Nc3cccc(Cl)c3)c3ccccc32)cc1	0	-	0	0	0	-
COc1cc(/C=C/C(=O)c2ccc(NS(=O)(=O)c3ccc(C)cc3)cc2)ccc1OC(F)F	0	0	0	0	0	0
CN(C)S(=O)(=O)c1cccc(NC(=S)N/N=C/c2ccco2)c1	0	0	0	0	0	0
Cc1ccc2[nH]c(C)c(CC(=O)NCc3ccccc3)c2c1	0	0	?	0	0	0
O=c1/c(=C/c2ccco2)sc2nc(-c3ccccc3Br)nn12	45µM	?	50µM	8.9µM	22µM	0
Cc1ccc(-n2nc(C)c(C(=O)NCCCN3CCN(c4cccc(Cl)c4)CC3)c2-n2cccc2)cc1	?	-	?	0	0	-

High-throughput results deposited in PubChem by National Center for Advancing Translational Sciences (NCATS).
